# Measurements from article PMC7862700, “An all-to-all approach to the identification of sequence-specific readers for epigenetic DNA modifications on cytosine”.
# Tests used:
# Assay in all cases: DAPPL (digital affinity profiling via proximity ligation, sequencing); 10 mM Tris-HCl pH 7.5, 50 mM NaCl, 1 mM DTT, 4% glycerol, room temperature, 30 min; GST-TFs on glutathione beads, 16-mer random dsDNA library, 0.1% formaldehyde crosslink after washing; high values mean tight binding
# [1] = molecular target: T1, FLI1 (Homo sapiens, UniProt Q01543 1-452); conditions: protein: recombinant; tags: N-terminal GST; dsDNA, one strand shown
# T1 sequence: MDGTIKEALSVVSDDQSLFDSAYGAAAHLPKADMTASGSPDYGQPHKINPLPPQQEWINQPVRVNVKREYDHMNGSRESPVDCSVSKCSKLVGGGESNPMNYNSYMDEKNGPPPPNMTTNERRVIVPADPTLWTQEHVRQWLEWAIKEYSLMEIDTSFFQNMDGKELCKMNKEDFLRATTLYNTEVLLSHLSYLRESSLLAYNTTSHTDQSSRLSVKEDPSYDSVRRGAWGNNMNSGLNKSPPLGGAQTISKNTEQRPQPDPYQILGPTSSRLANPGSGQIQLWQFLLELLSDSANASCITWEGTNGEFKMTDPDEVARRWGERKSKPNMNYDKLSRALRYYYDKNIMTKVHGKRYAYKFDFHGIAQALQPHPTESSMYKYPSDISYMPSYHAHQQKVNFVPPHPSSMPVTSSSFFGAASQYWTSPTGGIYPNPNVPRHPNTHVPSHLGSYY
# Summary of the method: (§1)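 Each value of binding signal is a hexamer's read frequency for a factor divided by the same hexamer's frequency in the tag-only sample. Barcoded, bead-captured GST fusions of human transcription factors made in yeast were pooled with that sample and incubated with 200 nmole of a random double-stranded 16-mer DNA library in Tris/NaCl/DTT/glycerol buffer at room temperature for 30 min. Washing, 0.1% formaldehyde crosslinking, proximity ligation, PCR and Illumina NextSeq500 sequencing followed.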
# [2] = molecular target: T2, ELK1 (Homo sapiens, UniProt P19419 1-428); conditions: protein: recombinant; tags: N-terminal GST; dsDNA, one strand shown
# T2 sequence: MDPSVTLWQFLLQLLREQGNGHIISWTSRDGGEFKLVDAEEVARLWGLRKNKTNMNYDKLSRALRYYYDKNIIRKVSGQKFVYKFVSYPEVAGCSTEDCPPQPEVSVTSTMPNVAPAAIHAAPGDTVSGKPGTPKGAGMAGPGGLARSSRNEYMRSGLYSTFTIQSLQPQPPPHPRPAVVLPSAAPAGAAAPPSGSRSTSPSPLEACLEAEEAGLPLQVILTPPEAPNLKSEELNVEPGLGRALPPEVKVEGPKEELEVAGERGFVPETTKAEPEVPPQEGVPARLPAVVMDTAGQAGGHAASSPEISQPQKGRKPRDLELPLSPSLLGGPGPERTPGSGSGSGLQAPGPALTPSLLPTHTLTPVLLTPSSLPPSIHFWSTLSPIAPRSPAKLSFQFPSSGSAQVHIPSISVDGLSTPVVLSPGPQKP
# Summary of the method: as §1
# [3] = molecular target: T3, GABPA (Homo sapiens, UniProt Q06546 1-454); conditions: protein: recombinant; tags: N-terminal GST; dsDNA, one strand shown
# T3 sequence: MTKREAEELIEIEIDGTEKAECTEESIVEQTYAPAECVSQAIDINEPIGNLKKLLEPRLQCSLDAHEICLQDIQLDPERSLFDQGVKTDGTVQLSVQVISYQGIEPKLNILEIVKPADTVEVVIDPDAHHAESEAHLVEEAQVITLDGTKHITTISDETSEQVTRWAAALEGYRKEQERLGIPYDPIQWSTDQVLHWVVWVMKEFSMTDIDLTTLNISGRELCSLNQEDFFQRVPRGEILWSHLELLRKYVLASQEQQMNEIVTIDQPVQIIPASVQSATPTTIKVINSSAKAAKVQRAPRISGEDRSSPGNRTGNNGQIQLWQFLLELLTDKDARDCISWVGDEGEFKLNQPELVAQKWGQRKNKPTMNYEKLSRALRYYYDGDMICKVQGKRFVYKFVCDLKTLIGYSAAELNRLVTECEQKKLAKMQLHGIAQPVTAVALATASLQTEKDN
# Summary of the method: as §1
# [4] = molecular target: T4, ERG (Homo sapiens, UniProt P11308 1-479); conditions: protein: recombinant; tags: N-terminal GST; dsDNA, one strand shown
# T4 sequence: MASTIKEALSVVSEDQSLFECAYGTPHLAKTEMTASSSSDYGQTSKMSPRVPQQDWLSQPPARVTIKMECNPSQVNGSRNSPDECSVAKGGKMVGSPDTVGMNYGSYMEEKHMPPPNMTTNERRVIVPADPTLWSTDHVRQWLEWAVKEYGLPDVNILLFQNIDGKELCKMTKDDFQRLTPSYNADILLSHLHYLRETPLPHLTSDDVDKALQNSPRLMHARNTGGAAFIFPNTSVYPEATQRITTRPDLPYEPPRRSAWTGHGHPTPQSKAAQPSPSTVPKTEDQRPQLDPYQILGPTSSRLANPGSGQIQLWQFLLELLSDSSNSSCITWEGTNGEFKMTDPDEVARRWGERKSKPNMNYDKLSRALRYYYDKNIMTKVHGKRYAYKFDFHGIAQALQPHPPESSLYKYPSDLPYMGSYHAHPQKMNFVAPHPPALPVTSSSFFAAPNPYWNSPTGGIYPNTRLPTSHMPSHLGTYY
# Summary of the method: as §1
# [5] = molecular target: ELF1 (Homo sapiens, UniProt P32519 1-619); conditions: protein: recombinant; tags: N-terminal GST; dsDNA, one strand shown
# Summary of the method: as §1
# [6] = molecular target: T5, EHF (Homo sapiens, UniProt Q9NZC4 1-300); conditions: protein: recombinant; tags: N-terminal GST; dsDNA, one strand shown
# T5 sequence: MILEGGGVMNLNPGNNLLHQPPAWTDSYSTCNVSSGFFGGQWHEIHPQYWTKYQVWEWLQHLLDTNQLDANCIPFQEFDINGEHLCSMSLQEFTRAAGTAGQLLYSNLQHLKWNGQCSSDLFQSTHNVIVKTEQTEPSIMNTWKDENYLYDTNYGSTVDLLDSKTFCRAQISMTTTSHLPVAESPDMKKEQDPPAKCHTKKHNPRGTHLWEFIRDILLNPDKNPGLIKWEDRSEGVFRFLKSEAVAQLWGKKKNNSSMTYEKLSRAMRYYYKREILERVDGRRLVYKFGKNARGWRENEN
# Summary of the method: as §1
# [7] = molecular target: SPI1 (Homo sapiens, UniProt P17947 1-270); conditions: protein: recombinant; tags: N-terminal GST; dsDNA, one strand shown
# Summary of the method: as §1
# [8] = molecular target: SPIB (Homo sapiens, UniProt Q01892 1-262); conditions: protein: recombinant; tags: N-terminal GST; dsDNA, one strand shown
# Summary of the method: as §1
# [9] = molecular target: T6, ELK3 (Homo sapiens, UniProt P41970 1-407); conditions: protein: recombinant; tags: N-terminal GST; dsDNA, one strand shown
# T6 sequence: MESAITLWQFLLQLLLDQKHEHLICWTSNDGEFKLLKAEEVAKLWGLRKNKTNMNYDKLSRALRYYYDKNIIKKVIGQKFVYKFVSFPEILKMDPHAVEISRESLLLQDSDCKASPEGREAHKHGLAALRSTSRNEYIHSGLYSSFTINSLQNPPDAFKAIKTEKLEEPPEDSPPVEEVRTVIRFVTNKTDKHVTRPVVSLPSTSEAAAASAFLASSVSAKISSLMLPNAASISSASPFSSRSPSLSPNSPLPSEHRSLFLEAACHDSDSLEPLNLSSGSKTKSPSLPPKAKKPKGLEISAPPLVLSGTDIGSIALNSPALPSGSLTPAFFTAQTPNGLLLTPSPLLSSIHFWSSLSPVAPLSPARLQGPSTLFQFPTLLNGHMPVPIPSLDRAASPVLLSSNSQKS
# Summary of the method: as §1
# [10] = molecular target: T7, FEV (Homo sapiens, UniProt Q99581 1-238); conditions: protein: recombinant; tags: N-terminal GST; dsDNA, one strand shown
# T7 sequence: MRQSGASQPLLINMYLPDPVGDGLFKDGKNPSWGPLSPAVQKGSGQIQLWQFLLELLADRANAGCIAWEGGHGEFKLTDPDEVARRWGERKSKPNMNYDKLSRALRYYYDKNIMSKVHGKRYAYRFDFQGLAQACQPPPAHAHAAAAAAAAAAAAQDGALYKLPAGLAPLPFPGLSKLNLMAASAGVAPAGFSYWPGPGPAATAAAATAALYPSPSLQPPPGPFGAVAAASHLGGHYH
# Summary of the method: as §1
# [11] = molecular target: ETV5 (Homo sapiens, UniProt P41161 1-510); conditions: protein: recombinant; tags: N-terminal GST; dsDNA, one strand shown
# Summary of the method: as §1
# [12] = molecular target: HSF1 (Homo sapiens, UniProt Q00613 1-529); conditions: protein: recombinant; tags: N-terminal GST; chain copies: 3; dsDNA, one strand shown
# Summary of the method: as §1
# [13] = molecular target: T8, SPIC (Homo sapiens, UniProt Q8N5J4 1-248); conditions: protein: recombinant; tags: N-terminal GST; dsDNA, one strand shown
# T8 sequence: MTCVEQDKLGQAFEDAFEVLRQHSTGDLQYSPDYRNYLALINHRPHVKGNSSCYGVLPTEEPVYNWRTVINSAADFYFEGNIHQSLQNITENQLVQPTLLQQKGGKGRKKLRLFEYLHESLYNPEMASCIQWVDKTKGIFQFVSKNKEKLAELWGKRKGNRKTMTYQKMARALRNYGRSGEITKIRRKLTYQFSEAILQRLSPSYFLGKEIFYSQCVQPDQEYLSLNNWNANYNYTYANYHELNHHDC
# Summary of the method: as §1
# [14] = molecular target: ELF4 (Homo sapiens, UniProt Q99607 1-663); conditions: protein: recombinant; tags: N-terminal GST; dsDNA, one strand shown
# Summary of the method: as §1
# [15] = molecular target: T9, ELK4 (Homo sapiens, UniProt P28324-2 1-405); conditions: protein: recombinant; tags: N-terminal GST; dsDNA, one strand shown
# T9 sequence: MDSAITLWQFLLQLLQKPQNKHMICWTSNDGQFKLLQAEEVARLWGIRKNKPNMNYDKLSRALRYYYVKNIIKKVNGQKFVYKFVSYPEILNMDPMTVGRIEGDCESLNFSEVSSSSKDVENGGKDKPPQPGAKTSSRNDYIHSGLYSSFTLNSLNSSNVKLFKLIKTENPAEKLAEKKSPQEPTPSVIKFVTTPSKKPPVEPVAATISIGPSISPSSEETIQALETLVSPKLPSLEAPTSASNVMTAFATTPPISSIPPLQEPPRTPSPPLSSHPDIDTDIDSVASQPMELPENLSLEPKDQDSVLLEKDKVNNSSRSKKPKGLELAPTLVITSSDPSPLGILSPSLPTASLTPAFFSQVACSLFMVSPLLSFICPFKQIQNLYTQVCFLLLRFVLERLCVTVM
# Summary of the method: as §1
# [16] = molecular target: T10, ETV2 (Homo sapiens, UniProt O00321 1-342); conditions: protein: recombinant; tags: N-terminal GST; dsDNA, one strand shown
# T10 sequence: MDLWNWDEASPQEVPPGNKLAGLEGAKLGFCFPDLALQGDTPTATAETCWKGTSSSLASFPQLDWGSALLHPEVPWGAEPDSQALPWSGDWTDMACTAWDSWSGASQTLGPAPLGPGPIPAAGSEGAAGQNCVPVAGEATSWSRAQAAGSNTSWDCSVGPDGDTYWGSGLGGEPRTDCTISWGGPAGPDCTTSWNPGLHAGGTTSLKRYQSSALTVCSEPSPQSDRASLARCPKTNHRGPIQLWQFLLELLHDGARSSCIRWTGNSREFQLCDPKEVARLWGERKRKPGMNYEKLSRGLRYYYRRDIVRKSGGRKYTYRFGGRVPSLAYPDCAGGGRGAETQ
# Summary of the method: as §1
# [17] = molecular target: T11, ELF3 (Homo sapiens, UniProt P78545 1-371); conditions: protein: recombinant; tags: N-terminal GST; dsDNA, one strand shown
# T11 sequence: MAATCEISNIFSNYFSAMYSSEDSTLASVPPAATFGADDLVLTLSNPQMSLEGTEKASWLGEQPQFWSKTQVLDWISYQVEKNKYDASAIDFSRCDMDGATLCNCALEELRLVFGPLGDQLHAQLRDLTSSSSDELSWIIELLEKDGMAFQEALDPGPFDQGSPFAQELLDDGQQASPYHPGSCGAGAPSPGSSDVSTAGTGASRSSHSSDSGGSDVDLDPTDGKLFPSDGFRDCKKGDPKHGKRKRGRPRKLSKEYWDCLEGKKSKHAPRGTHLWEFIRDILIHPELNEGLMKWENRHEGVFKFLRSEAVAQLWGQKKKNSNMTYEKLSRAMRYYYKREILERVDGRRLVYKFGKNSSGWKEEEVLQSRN
# Summary of the method: as §1
# [18] = molecular target: CRX (Homo sapiens, UniProt O43186 1-299); conditions: protein: recombinant; tags: N-terminal GST; dsDNA, one strand shown
# Summary of the method: as §1
# [19] = molecular target: ETV1 (Homo sapiens, UniProt P50549 1-477); conditions: protein: recombinant; tags: N-terminal GST; dsDNA, one strand shown
# Summary of the method: as §1
# Sequence of SPIB (Q01892 whole entry): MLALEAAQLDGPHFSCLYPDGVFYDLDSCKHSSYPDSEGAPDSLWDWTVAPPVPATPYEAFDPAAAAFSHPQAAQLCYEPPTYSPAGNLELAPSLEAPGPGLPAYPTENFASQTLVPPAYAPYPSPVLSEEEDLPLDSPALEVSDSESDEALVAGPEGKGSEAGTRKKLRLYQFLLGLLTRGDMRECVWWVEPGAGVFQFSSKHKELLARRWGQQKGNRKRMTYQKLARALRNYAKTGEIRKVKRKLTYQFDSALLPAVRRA
# Sequence of CRX (O43186 whole entry): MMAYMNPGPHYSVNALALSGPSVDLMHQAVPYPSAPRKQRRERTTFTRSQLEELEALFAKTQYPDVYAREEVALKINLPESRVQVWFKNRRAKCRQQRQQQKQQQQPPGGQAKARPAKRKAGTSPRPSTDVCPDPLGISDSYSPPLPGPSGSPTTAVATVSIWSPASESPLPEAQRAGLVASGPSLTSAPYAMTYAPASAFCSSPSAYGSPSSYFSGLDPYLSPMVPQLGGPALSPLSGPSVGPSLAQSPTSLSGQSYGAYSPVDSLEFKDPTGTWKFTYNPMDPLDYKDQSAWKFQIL
# Sequence of HSF1 (Q00613 whole entry): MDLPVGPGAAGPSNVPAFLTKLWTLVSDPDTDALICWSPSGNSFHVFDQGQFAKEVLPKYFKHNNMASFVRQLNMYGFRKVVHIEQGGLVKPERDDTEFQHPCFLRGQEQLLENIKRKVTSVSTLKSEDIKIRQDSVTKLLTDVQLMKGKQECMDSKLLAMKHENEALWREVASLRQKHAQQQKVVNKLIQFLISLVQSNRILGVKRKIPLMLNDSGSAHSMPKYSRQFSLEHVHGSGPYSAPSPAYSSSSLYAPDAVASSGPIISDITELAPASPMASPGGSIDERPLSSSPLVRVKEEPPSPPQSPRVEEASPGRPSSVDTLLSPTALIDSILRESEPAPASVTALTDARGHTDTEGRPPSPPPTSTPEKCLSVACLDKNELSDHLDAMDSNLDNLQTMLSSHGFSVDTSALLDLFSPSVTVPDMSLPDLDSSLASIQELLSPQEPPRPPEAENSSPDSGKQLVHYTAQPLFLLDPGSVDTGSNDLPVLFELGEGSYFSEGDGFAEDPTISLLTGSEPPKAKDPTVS
# Sequence of ELF4 (Q99607 whole entry): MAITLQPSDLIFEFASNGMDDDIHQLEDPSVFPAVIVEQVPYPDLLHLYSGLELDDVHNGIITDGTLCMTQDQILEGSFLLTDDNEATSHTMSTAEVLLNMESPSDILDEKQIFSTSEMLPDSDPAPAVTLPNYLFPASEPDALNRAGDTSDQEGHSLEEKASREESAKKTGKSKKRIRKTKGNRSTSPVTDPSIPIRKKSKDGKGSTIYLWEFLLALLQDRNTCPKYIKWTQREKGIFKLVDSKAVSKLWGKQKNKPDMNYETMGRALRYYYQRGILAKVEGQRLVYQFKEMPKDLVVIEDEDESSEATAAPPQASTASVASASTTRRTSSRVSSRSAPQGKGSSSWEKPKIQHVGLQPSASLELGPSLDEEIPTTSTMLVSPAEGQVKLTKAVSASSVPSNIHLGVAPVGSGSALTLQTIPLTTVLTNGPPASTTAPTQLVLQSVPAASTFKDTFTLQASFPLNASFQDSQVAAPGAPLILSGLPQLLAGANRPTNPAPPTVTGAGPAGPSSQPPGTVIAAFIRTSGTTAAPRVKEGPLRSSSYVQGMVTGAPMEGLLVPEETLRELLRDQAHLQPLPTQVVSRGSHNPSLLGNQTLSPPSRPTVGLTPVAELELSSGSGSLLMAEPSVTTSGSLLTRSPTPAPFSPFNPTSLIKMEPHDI
# Sequence of ETV5 (P41161 whole entry): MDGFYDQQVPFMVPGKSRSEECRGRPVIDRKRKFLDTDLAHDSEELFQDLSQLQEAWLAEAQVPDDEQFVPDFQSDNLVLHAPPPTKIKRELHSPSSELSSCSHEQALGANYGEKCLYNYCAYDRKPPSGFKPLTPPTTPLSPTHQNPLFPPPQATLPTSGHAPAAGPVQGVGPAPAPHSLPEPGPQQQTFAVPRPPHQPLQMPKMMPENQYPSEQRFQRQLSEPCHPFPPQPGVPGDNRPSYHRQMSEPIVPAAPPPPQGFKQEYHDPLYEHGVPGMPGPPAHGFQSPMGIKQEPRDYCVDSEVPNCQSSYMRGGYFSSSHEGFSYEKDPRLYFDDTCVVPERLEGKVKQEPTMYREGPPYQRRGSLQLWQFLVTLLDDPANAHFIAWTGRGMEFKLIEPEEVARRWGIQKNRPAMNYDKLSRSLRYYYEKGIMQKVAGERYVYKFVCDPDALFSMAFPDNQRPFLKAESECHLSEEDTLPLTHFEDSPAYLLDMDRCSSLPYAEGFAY
# Sequence of ETV1 (P50549 whole entry): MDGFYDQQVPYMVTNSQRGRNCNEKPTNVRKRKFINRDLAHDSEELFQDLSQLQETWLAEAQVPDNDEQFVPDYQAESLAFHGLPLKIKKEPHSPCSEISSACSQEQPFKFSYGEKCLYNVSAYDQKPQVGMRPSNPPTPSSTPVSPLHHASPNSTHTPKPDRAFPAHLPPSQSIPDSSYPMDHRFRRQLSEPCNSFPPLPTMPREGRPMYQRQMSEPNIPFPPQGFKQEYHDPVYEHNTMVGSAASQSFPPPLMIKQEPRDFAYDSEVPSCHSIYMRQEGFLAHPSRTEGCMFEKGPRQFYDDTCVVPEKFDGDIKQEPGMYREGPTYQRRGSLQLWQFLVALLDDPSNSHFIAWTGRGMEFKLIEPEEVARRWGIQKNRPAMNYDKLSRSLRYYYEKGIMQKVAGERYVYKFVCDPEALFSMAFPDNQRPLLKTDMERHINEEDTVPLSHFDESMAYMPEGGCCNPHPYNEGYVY
# Sequence of ELF1 (P32519 whole entry): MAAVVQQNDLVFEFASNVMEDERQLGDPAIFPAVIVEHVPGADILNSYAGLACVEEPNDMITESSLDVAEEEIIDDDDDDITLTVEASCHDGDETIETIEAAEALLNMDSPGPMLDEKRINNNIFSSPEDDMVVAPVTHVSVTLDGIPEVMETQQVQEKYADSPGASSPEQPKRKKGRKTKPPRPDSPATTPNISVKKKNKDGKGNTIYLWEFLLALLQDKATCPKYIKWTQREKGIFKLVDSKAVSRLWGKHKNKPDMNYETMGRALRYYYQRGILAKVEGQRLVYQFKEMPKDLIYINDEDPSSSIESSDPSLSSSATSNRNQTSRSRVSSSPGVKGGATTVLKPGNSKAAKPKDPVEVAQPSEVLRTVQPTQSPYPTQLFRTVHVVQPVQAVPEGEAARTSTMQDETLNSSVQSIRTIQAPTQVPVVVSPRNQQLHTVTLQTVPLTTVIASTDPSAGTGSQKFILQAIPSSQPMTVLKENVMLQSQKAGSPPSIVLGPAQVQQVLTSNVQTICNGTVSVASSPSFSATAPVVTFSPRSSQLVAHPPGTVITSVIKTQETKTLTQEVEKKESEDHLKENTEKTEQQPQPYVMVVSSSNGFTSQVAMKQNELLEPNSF
sequence,measurement,setting,value
TCTATA,binding signal,[1],"1.09 fold enrichment (6-mer frequency, TF over GST control)"
same,binding signal,[2],"1.13 fold enrichment (6-mer frequency, TF over GST control)"
same,binding signal,[3],"1.11 fold enrichment (6-mer frequency, TF over GST control)"
same,binding signal,[4],"1.02 fold enrichment (6-mer frequency, TF over GST control)"
same,binding signal,[5],"1.26 fold enrichment (6-mer frequency, TF over GST control)"
same,binding signal,[6],"1.07 fold enrichment (6-mer frequency, TF over GST control)"
same,binding signal,[7],"1.07 fold enrichment (6-mer frequency, TF over GST control)"
same,binding signal,[8],"1.15 fold enrichment (6-mer frequency, TF over GST control)"
same,binding signal,[9],"1.17 fold enrichment (6-mer frequency, TF over GST control)"
same,binding signal,[10],"1.15 fold enrichment (6-mer frequency, TF over GST control)"
same,binding signal,[11],"1.17 fold enrichment (6-mer frequency, TF over GST control)"
same,binding signal,[12],"1.4 fold enrichment (6-mer frequency, TF over GST control)"
same,binding signal,[13],"1.26 fold enrichment (6-mer frequency, TF over GST control)"
same,binding signal,[14],"1.23 fold enrichment (6-mer frequency, TF over GST control)"
same,binding signal,[15],"1.24 fold enrichment (6-mer frequency, TF over GST control)"
same,binding signal,[16],"1.03 fold enrichment (6-mer frequency, TF over GST control)"
same,binding signal,[17],"1.08 fold enrichment (6-mer frequency, TF over GST control)"
same,binding signal,[18],"1.36 fold enrichment (6-mer frequency, TF over GST control)"
same,binding signal,[19],"1.08 fold enrichment (6-mer frequency, TF over GST control)"
